Bioassay records deposited in PubChem by several laboratories.
The list is not random: actives were taken first. Their share in the collection is about 3.1%.
TWEAK Fn14 block: TWEAK-Fn14 signaling inhibition; TWEAK-stimulated Fn14 reporter cells, luciferase luminescence, 8 h; inhibition, % at 10 µM; hit rate 2% among 360,000; in the data active = inhibition above about 50%
EWS-Fli block: inhibitors of EWS/Fli oncoprotein transcriptional activity. hit rate 0.67% among 350,000. AID 651661. inhibition, % at 12.6 µM. A673 NR0B1-luciferase reporter, viability-normalised;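 active = mean inhibition of at least 50% after viability correction, with every replicate also passing that limit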;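 note: firefly luciferase signal divided by Alamar Blue viability fluorescence both relative to DMSO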
LMP1 NFkB inh: inhibitors of Epstein-Barr LMP1-induced NF-kappaB reporter; AID 504558; inhibition, % at 12.5 µM; hit rate 0.69% among 350,000; LMP1-induced NF-kappaB luciferase reporter cells, luminescence; in the data active = inhibition above about 41%;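 note: 0% = neutral control wells and 100% = reference inhibitor control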
TROY signal inh: blocks TROY-dependent signaling in reporter cells; hit rate 0.98% among 360,000; inhibition, % at 10 µM; Q293 LMP1-TROYcd NF-kB luciferase reporter, 4 h; AID 1347056;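 active = compounds whose plate-normalised and pattern-corrected inhibition of the luciferase reporter signal at the single screening dose is 50% or more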
LGR2 inh: blocks bursicon-induced cAMP signaling via Drosophila LGR2; HEK293 LGR2, CRE-luciferase, bursicon-stimulated, 4 h; inhibition, % at 9.99 µM; hit rate 0.35% among 380,000;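 active = drop in luminescence signal, shown as inhibition above about 50% in the replicate tests, limit read from the data, passing the limit was not always enough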;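 note: agonist challenge used bursicon conditioned medium at about half maximal strength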
PAX8 reporter: lowers PAX8-driven luciferase in RMG-I cells. RMG-I TPO-luciferase reporter, SteadyGlo, 24 h. hit rate 1.2% among 360,000. AID 652154. inhibition, % at 12.6 µM;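 active = mean replicate inhibition at least 60% with every replicate also reaching 60%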;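 note: luciferase light reporting Pax8 driven TPO promoter activity; plate controls were median of neutral control wells for no effect and mitoxantrone controls for full effect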
Numbers without * were called inactive; nt = no result given.

SMILES	TWEAK Fn14 block	EWS-Fli block	LMP1 NFkB inh	TROY signal inh	LGR2 inh	PAX8 reporter
Cc1cc(C(=O)NC2CCCc3c2cnn3-c2ccc(C(C)(C)C)cc2)nn1C (stereo not drawn)	60.5*	39.9	21.8	38.6	1.1	41.7
Cc1nc(Nc2ccc(C(=O)O)cc2)nc(Nc2ccc(C(=O)O)cc2)c1[N+](=O)[O-]	11.6	5.4	-4.7	-1.5	-1.2	-18.3
O=C(O)c1ccccc1-c1ccccc1C(=O)Nc1nc2ccccc2s1	6.3	-0.6	3.5	-15.7	5.5	11.0
CS(=O)(=O)c1ccc(C(=O)OCC(=O)Nc2cccnc2Cl)cc1[N+](=O)[O-]	22.3	nt	1.9	8.1	7.6	nt
CC(=O)Nc1ccc(NC(=O)c2nc(S(=O)(=O)Cc3ccccc3)ncc2Cl)cc1	57.6*	nt	-3.4	48.0	-13.0	93.8*
O=C(C[C@H]1C=C[C@H](NC(=O)CN2CCOCC2)[C@H](CO)O1)NC1CCC1	nt	-7.4	nt	nt	1.1	-2.6
CCCC(=O)Nc1ccc2c(c1)C(=O)N(C)C[C@H](OC)[C@@H](C)CN(Cc1ccccc1F)[C@@H](C)CO2	nt	1.6	nt	nt	13.4	nt
O=[N+]([O-])c1ccc(N2CCCC2)nc1N1CCCC1	-8.6	0.4	-1.0	1.1	-17.6	10.6
COCC(=O)N(C)C[C@H]1Oc2ncc(C#CC3(O)CCCC3)cc2C(=O)N([C@H](C)CO)C[C@H]1C	nt	-2.6	nt	nt	3.4	nt
CC1S/C(=C(\C#N)C(=O)NCc2ccco2)N(Cc2ccco2)C1=O (stereo not drawn)	5.7	nt	40.6*	17.7	nt	nt
COc1cccc(NC(=O)c2cc(-c3ccccn3)nc3ccccc23)c1	7.3	-2.2	-2.6	-9.7	-2.2	-2.4
Cc1ccc(NC(=O)c2cc(C)n(-c3ccccc3)c2C)cc1	96.6*	68.6*	31.4	89.4*	nt	19.2
COc1ccc(-c2nc(-c3ccc4c(c3)OCO4)[nH]c2-c2ccc(OC)cc2)cc1	56.0*	nt	-47.0	31.6	10.9	33.7
Cc1ccc(Cc2c(-c3ccccc3)nc3c4ccccc4ccn23)cc1	58.5*	-67.1	nt	67.3*	-5.1	-36.2
O=C(CCCN1C(=O)/C(=C/c2ccccc2OC(F)F)SC1=S)Nc1cccnc1	27.5	-4.2	22.7	15.7	43.9	98.3*
CC1=NCC(C)c2ccccc21 (stereo not drawn)	8.5	-5.1	-5.9	3.5	5.6	0.9
COc1ccc(CN2C[C@H](C)[C@@H](OC)CN(C)C(=O)c3ccc(NC(=O)C4CC4)cc3OC[C@@H]2C)cc1	nt	nt	nt	nt	3.1	6.9
O=C(C1CC1)N1CC(=O)N2[C@@H](CO)[C@@H](c3ccc(C#Cc4cccc(F)c4)cc3)[C@@H]2C1	nt	2.6	nt	nt	-0.9	27.4
COc1cc(OC)cc(-c2cc3cc4c(cc3cn2)OCO4)c1	21.4	nt	-3.4	-61.8	nt	nt
Cc1oc2ccc(O)c(CN3CCOCC3)c2c1C(=O)c1ccc(Cl)cc1	16.2	nt	0.3	6.2	nt	nt
COc1cccc(NC(=O)N2C3CCCC2CC(NC(=O)C2CC2)C3)c1 (stereo not drawn)	7.6	nt	-3.6	16.7	8.7	-8.9
CCC1CCCCN1C(=O)CCCOc1ccccc1 (stereo not drawn)	50.0*	nt	-23.1	50.1*	nt	nt
N#CC(c1ccc(Cl)cc1)c1ccc2c(C(F)(F)F)cc(C(F)(F)F)nc2n1 (stereo not drawn)	65.1*	nt	52.3*	79.1*	nt	nt
C[C@@H]1CCCCO[C@H](CN(C)Cc2ccc3c(c2)OCO3)[C@@H](C)CN([C@@H](C)CO)C(=O)c2cc(NC(=O)Nc3ccc(C(F)(F)F)cc3)ccc2O1	nt	69.4*	nt	nt	nt	101.3*
O=C(OCc1ccc(Br)cc1)c1cc([N+](=O)[O-])ccc1N1CCOCC1	0.2	62.3*	15.6	-23.0	23.6	21.4
SMILES	TWEAK Fn14 block	EWS-Fli block	LMP1 NFkB inh	TROY signal inh	LGR2 inh	PAX8 reporter
Cc1ccc(-n2c(O)c(C=Nc3ccc4c(c3)OCO4)c3ccccc3c2=O)cc1C	12.4	nt	2.0	63.3*	nt	nt
COc1ccc(NC(=O)N(C)C[C@H]2Oc3ncc(C#C[C@@H](C)O)cc3C(=O)N([C@@H](C)CO)C[C@@H]2C)cc1	nt	-6.5	nt	nt	-26.3	nt
COc1ccccc1C#Cc1ccc([C@@H]2[C@H](C#N)N(C(=O)C3CCCCC3)[C@H]2CO)cc1	nt	nt	nt	nt	12.6	25.8
Cc1cccc(N2CCN(C(=O)c3ccc(S(=O)(=O)N(C)c4ccccc4)cc3)CC2)c1C	60.8*	17.5	8.0	29.5	nt	39.7
COCCCNC(=O)c1cccc(NC(=O)c2ccccc2)c1	-6.2	nt	0.1	-7.5	6.3	1.5
COc1ccc2c3c([nH]c2c1)[C@@H](CO)N(Cc1ccccc1)CC31CCN(C)CC1	nt	-7.5	nt	nt	6.4	nt
Cc1ccc(CNc2ncnc3ccc(-c4ccoc4C)cc23)o1	64.9*	-10.4	nt	-4.9	7.7	-7.4
C[C@H]1CCCCO[C@H](CN(C)C(=O)NC2CCCCC2)[C@@H](C)CN([C@@H](C)CO)C(=O)c2cc(N(C)C)ccc2O1	nt	-1.7	nt	nt	1.6	7.0
Cc1ccc2nc(Cl)c(/C=N/NC(=O)c3ccccc3O)cc2c1	-10.2	-7.3	-2.0	51.7*	-3.9	15.2
CCN1[C@@H]2c3ccc(-c4ccccc4)c(=O)n3C[C@@H]2[C@@H](CO)[C@@H]1C(=O)Nc1ccccc1	nt	6.0	nt	nt	1.7	nt
NC(CCc1ccccc1)c1csc(Nc2ccc(C(=O)c3ccccc3)cc2)n1 (stereo not drawn)	-16.8	17.9	nt	12.3	19.4	-15.2
Cc1noc(C)c1NC(=O)N(C)C[C@@H]1OCCCC[C@H](C)Oc2ccc(NS(=O)(=O)c3ccc(Cl)cc3)cc2C(=O)N([C@@H](C)CO)C[C@@H]1C	nt	-0.4	nt	nt	-18.0	-15.5
CCOC(=O)C1(Cc2ccc(OC)cc2)CCN(C(=O)CN2CCCCC2=O)CC1	-11.8	-14.8	-5.1	-16.1	-7.6	91.9*
Cc1ccccc1C(=O)N/N=C/c1ccccn1	25.6	-49.9	7.6	17.6	57.4*	-104.1
Cc1cc(Cl)ccc1N(CC(=O)N=Nc1c(O)[nH]c2ccccc12)S(C)(=O)=O	2.3	nt	5.3	-11.1	nt	nt
CC1=CC(=NOC(=O)/C=C/c2ccccc2)C=C(C)C1=O	11.9	nt	59.3*	-12.1	nt	nt
O=C(O)c1ccc(-c2ccc(/C=N/Nc3ccc([N+](=O)[O-])cc3)o2)cc1	-18.4	-40.1	-7.9	-29.7	nt	-25.5
COc1ccccc1N1CCN(C(=O)c2cc3c(C)nc4ccccc4c3o2)CC1	45.2	14.0	8.3	51.4*	9.5	41.6
